Growth inhibition data for 20 compounds are collected here from PubChem BioAssay (NCI).

A short description of assay [1]: NCI Yeast Anticancer Drug Screen. Data for the rad50 strain (AID 155).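 Note: 0% = growth of vehicle-only cultures of the same strain.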 To be noted: S. cerevisiae rad50 strain growth inhibition, hits give high values; at 50.0 µM unless noted. Summed up: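 Compounds were tested on a yeast strain with an engineered DNA damage repair alteration; the reported value is growth inhibition normalised to vehicle treatment.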
Assay [2] can be described thus: NCI Yeast Anticancer Drug Screen. Data for the mec2-1 strain (AID 157). To be noted: S. cerevisiae mec2-1 strain, hits give high values; at 50.0 µM unless noted. The procedure, abridged:
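Mutant yeast (mec2-1) grown with compound; growth inhibition relative to vehicle control reported.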

Assay [3] can be described thus: NCI Yeast Anticancer Drug Screen. Data for the sgs1 mgt1 strain (AID 161).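 Note: 0% = growth of cultures given vehicle only.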 The following applies: S. cerevisiae sgs1 mgt1 strain, hits give high values; at 50.0 µM unless noted. Summed up: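 This yeast growth screen uses a strain with defined DNA-repair lesions; compound-treated growth is compared with vehicle-treated growth.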
A short description of assay [4]: NCI Yeast Anticancer Drug Screen. Data for the cln2 rad14 strain (AID 165).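 Note: 0% = growth equal to vehicle treated cultures.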 The following applies: S. cerevisiae cln2 rad14 strain, hits give high values; at 50.0 µM unless noted. Summed up:
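Readout is yeast growth inhibition versus vehicle-treated controls, using a strain with cln2 and rad14 alterations exposed to compound.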

The nature of assay [5]: NCI Yeast Anticancer Drug Screen. Data for the bub3 strain (AID 167). To be noted: S. cerevisiae bub3 mutant strain, hits give high values; at 50.0 µM unless noted. The procedure, abridged: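 Growth of a checkpoint-deficient yeast mutant is measured after compound exposure. Values represent inhibition relative to vehicle.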
A short description of assay [6]: NCI Yeast Anticancer Drug Screen. Data for the mlh1 rad18 strain (AID 175). The following applies: S. cerevisiae mlh1 rad18 strain growth inhibition, hits give high values; at 50.0 µM unless noted. The procedure, abridged:
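Genetically defined yeast (DNA repair-deficient) exposed to compounds; growth inhibition determined relative to vehicle.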

Each structure is given as a SMILES string. The panel holds about 79,000 compounds, 15% with a hit somewhere; the sample as a whole holds those more often. Unmarked numbers belong to inactive results. Activity calls are given as the source filed them. Cut-off read from the data, not from the text of the source: active = growth inhibition above about 70%; inactive = the rest.

Consider `Nc1cc2c(cc1[N+](=O)[O-])-c1ccc(Cl)cc1C2=O`, for which the growth inhibition was 58.5% in assay [1]; -2.45% in assay [2]; 1.45% in assay [3]; 7.5% in assay [4]; -1.95% in assay [5]; 41.2% in assay [6].
Consider `Cc1nc2[nH]c(=O)[nH]c(=O)c2s1`, for which the growth inhibition was -5.65% in assay [1]; 4.15% in assay [2]; -1.25% in assay [3]; -6.6% in assay [4]; -10.8% in assay [5]; -2.35% in assay [6].
As to `O=C(N/N=C/c1ccc(O)cc1)C(c1ccccc1)N1CCCCC1` (stereo not given), the growth inhibition is 5.85% in assay [1]; -7.05% in assay [2]; -7.4% in assay [3]; -18.8% in assay [4]; 3.05% in assay [5]; -5.3% in assay [6].
As to `O=COCCCOCCCOc1ccccc1`, the growth inhibition is 14.3% in assay [1]; -11.8% in assay [2]; -9.35% in assay [3]; -37.4% in assay [4]; -5.6% in assay [5]; 28.4% in assay [6].
Consider `CS(=O)(=O)OCC(Br)C(Br)COS(C)(=O)=O` (stereo not given), for which the growth inhibition in assay [1] was 2.8%; in assay [2], 5.2%; in assay [3] it was 7.7%; in assay [4], 26.4%; in assay [5] it was -5.3%; in assay [6], 10.2%.
With `CCCCCCCCCCCCNCCC(=O)O`, the growth inhibition in assay [1] is 25%; in assay [2] it was -19%; in assay [3], 42.1%; in assay [4] it was 14.6%; in assay [5], 50.5%; in assay [6] it was 36.5%.
For `Nc1cccc(OCCCCCOc2cccc(N)c2)c1`, the growth inhibition in assay [1] was -35.1%; in assay [2], -40.3%; in assay [3] it was -5.75%; in assay [4], 6.6%; in assay [5], -34.5%; in assay [6] it was -20.4%.
On to `N=C(N)CCNC(=O)C1CCC(N)=N1` (stereo not given), for which the growth inhibition in assay [1] was -4.85%; in assay [2] it was -17.8%; in assay [3], -13.9%; in assay [4], 56.4%; in assay [5], -28.1%; in assay [6] it was -13.6%.
`Nc1cnccc1N1CCN(c2cccc3ccccc23)CC1`: the growth inhibition was 99% (active) in assay [1]; 99.3% (active) in assay [2]; 99.2% (active) in assay [3]; 98.8% (active) in assay [4]; 98.4% (active) in assay [5]; 99% (active) in assay [6].
In the case of `CN1C(=O)/C(=C2\SC(=O)N(CN3CCOCC3)C2=O)c2ccccc21`, the growth inhibition in assay [1] was -6.1%; in assay [2] it was -32.9%; in assay [3], -40%; in assay [4], -7.55%; in assay [5], -39%; in assay [6] it was 2.35%.
For the compound `ClCCOC1CCCCO1` (stereo not given), the growth inhibition is -19% in assay [1]; -15.2% in assay [2]; -13.6% in assay [3]; 6.2% in assay [4]; -5.4% in assay [5]; -5.15% in assay [6].
With `O=S(=O)(O)c1cc(N=[N+]([O-])c2ccc(N=Nc3ccccc3)cc2S(=O)(=O)O)ccc1/C=C/c1ccc(N=[N+]([O-])c2ccc(N=Nc3ccccc3)cc2S(=O)(=O)O)cc1S(=O)(=O)O`, the growth inhibition in assay [1] is 28.6%; in assay [2], 11.9%; in assay [3], 9.8%; in assay [4] it was 7.15%; in assay [5], 0.8%; in assay [6], 50.4%.
For the compound `O=C(O)CC1NC(/C(=C/c2ccccc2O)NC(=O)c2ccccc2)OC1=O` (stereo not given), the growth inhibition in assay [1] is -1.5%; in assay [2] it was -5.85%; in assay [3], 15.5%; in assay [4], -5.95%; in assay [5], 15.2%; in assay [6], -28.7%.
Consider `COc1cccc2cc3c(cc12)C(=O)C(C)=C(C)C3=O`, for which the growth inhibition in assay [1] was -1.65%; in assay [2], -3.6%; in assay [3], -3.45%; in assay [4], -9.25%; in assay [5] it was 6.8%; in assay [6], 2.55%.
Consider `CCCCCN=C(N)C(N)=NCCCCC`, for which the growth inhibition in assay [1] is 47.8%; in assay [2], 8%; in assay [3] it was 24.7%; in assay [4], -31.1%; in assay [5], 5.5%; in assay [6], 24.9%.
`CN(C)CCN(C)C(=O)C1CCCN1C(=O)OCc1ccccc1` (stereo not given): the growth inhibition in assay [1] was -44.6%; in assay [2], -56%; in assay [3] it was -53.8%; in assay [4], 9.3%; in assay [5], -37.6%; in assay [6], -46.8%.
In the case of `[O-][N+](CCO)(CCO)c1ncnc2nc[nH]c12`, the growth inhibition in assay [1] is -2.35%; in assay [2] it was -12.7%; in assay [3], -0.45%; in assay [4] it was -8.9%; in assay [5] it was -63.7%; in assay [6], 18.4%.
With `CCOC(=O)/N=N/C(C)(C)OC(C)=O`, the growth inhibition in assay [1] was -10.5%; in assay [2], 9.25%; in assay [3], -8.1%; in assay [4], -39.7%; in assay [5] it was -20.4%; in assay [6], -21.1%.
In the case of `COc1ccc2nc3cccc([N+](=O)[O-])c3c(NC(C)CN(C)C)c2c1` (stereo not given), the growth inhibition is 52% in assay [1]; 35.9% in assay [2]; 54.1% in assay [3]; 64.3% in assay [4]; 26.4% in assay [5]; 42.9% in assay [6].
Take `NC1=NC(=O)/C(=C/c2ccccc2[N+](=O)[O-])C(N)=N1`: the growth inhibition was -26.9% in assay [1]; -0.05% in assay [2]; 10.8% in assay [3]; 4.8% in assay [4]; -5.6% in assay [5]; 24.1% in assay [6].
